Laboratory results: PubChem BioAssay AID1159580 (chemical genetic matrix, 2015)
Screen size: about 5,500 compounds; about 2,000 (36%) were called active. Roughly 18% stayed inconclusive and do not appear here. Cut-off read from the data, not from the text of the source: active = normalized growth mostly below about 0.91 (no sharp cut-off); inconclusive = no clear call, values can overlap the other calls; inactive = mostly above about 0.92. The list shows a part of the results.

Experiment: chemical genetic growth profiling, strain panel (AID 1159580);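 note: tested at 20 µM; growth read once vehicle control cultures reached saturation at 30 °C; 1 = growth at the plate median or of vehicle wells; lower values mean less growth of the strain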
Conditions: growth OD

Measured: normalized growth

CC(C)c1ccc2c(c1)CCC1[C@](C)(CN)CCC[C@]21C (stereo partly specified)
inactive: S. cerevisiae deletion strains, locus YKL068W, hits give low values 0.982 | S. cerevisiae deletion strains, locus YKL085W, strain MDH1 (second series), hits give low values 0.978 | S. cerevisiae deletion strains, locus YKL085W, strain MDH1, hits give low values 0.978 | S. cerevisiae deletion strains, locus YKL160W, strain elf1, hits give low values 0.952 | S. cerevisiae deletion strains, locus YKR026C, strain gcn3, hits give low values 1.02 | S. cerevisiae deletion strains, locus YKR091W, strain srl3, hits give low values 1.01 | S. cerevisiae deletion strains, locus YLL001W, strain dnm1, hits give low values 0.963 | S. cerevisiae deletion strains, locus YLL026W, hits give low values 1.01 | S. cerevisiae deletion strains, locus YLL041C, strain sdh2, hits give low values 1.02 | S. cerevisiae deletion strains, locus YLR027C, strain aat2, hits give low values 0.978 | S. cerevisiae deletion strains, locus YLR039C, strain RIC1, hits give low values 1.28 | S. cerevisiae deletion strains, locus YLR113W, strain HOG1, hits give low values 0.999 | S. cerevisiae deletion strains, locus YLR221C, strain rsa3, hits give low values 0.953 | S. cerevisiae deletion strains, locus YLR258W, strain gsy2, hits give low values 0.948 | S. cerevisiae deletion strains, locus YLR262C, strain YPT6 (second series), hits give low values 0.959 | S. cerevisiae deletion strains, locus YLR262C, strain YPT6, hits give low values 1.1 | S. cerevisiae deletion strains, locus YLR320W, strain mms22, hits give low values 0.899 | S. cerevisiae deletion strains, locus YLR357W, strain rsc2, hits give low values 0.976 | S. cerevisiae deletion strains, locus YLR384C, strain iki3, hits give low values 0.999 | S. cerevisiae deletion strains, locus YML120C, strain ndi1, hits give low values 0.92 | S. cerevisiae deletion strains, locus YMR058W, strain fet3, hits give low values 0.932 | S. cerevisiae deletion strains, locus YMR125W, strain sto1, hits give low values 0.93 | S. cerevisiae deletion strains, locus YMR129W, hits give low values 1.01 | S. cerevisiae deletion strains, locus YMR205C, strain PFK2, hits give low values 0.933 | S. cerevisiae deletion strains, locus YMR231W, strain pep5, hits give low values 1.03 | S. cerevisiae deletion strains, locus YNL183C, strain NPR1, hits give low values 0.951 | S. cerevisiae deletion strains, locus YNL209W, strain ssb2, hits give low values 0.975 | S. cerevisiae deletion strains, locus YNL248C, strain rpa49, hits give low values 1.01 | S. cerevisiae deletion strains, locus YNL250W, strain rad50, hits give low values 0.936 | S. cerevisiae deletion strains, locus YNL271C, strain bni1, hits give low values 0.979 | S. cerevisiae deletion strains, locus YNL322C, strain KRE1 (second series), hits give low values 1.01 | S. cerevisiae deletion strains, locus YNR049C, strain mso1, hits give low values 1.03 | S. cerevisiae deletion strains, locus YOL012C, strain htz1 0.217 | S. cerevisiae deletion strains, locus YOR001W, strain rrp6, hits give low values 1.02 | S. cerevisiae deletion strains, locus YOR070C, strain gyp1, hits give low values 0.978 | S. cerevisiae deletion strains, locus YOR080W, strain dia2, hits give low values 0.995 | S. cerevisiae deletion strains, locus YOR083W, strain WHI5, hits give low values 0.904 | S. cerevisiae deletion strains, locus YOR106W, strain vam3, hits give low values 0.92 | S. cerevisiae deletion strains, locus YOR231W, strain MKK1, hits give low values 0.963 | S. cerevisiae deletion strains, locus YOR265W, strain rbl2, hits give low values 0.999 | S. cerevisiae deletion strains, locus YPL051W, strain arl3, hits give low values 0.988 | S. cerevisiae deletion strains, locus YPL078C, strain atp4, hits give low values 0.896 | S. cerevisiae deletion strains, locus YPL106C, strain sse1, hits give low values 0.939 | S. cerevisiae deletion strains, locus YPL240C, strain hsp82, hits give low values 0.988 | S. cerevisiae deletion strains, locus YPL256C, strain CLN2, hits give low values 0.979 | S. cerevisiae deletion strains, locus YPR141C, strain kar3, hits give low values 0.92
active: S. cerevisiae deletion strains, locus YKL009W, strain mrt4, hits give low values 0.868 | S. cerevisiae deletion strains, locus YKL190W, strain CNB1, hits give low values 0.211 | S. cerevisiae deletion strains, locus YKR001C, strain vps1, hits give low values 0.0635 | S. cerevisiae deletion strains, locus YLR058C, strain SHM2, hits give low values 0.17 | S. cerevisiae deletion strains, locus YLR102C, strain apc9, hits give low values 0.922 | S. cerevisiae deletion strains, locus YLR268W, strain sec22, hits give low values 0.092 | S. cerevisiae deletion strains, locus YLR330W, strain CHS5, hits give low values 0.262 | S. cerevisiae deletion strains, locus YLR342W, strain FKS1 (second series), hits give low values 0.269 | S. cerevisiae deletion strains, locus YLR342W, strain FKS1, hits give low values 0.836 | S. cerevisiae deletion strains, locus YLR370C, strain arc18, hits give low values 0.865 | S. cerevisiae deletion strains, locus YLR371W, strain rom2, hits give low values 0.286 | S. cerevisiae deletion strains, locus YLR418C, strain cdc73, hits give low values 0.11 | S. cerevisiae deletion strains, locus YML016C, strain PPZ1, hits give low values 0.513 | S. cerevisiae deletion strains, locus YML032C, strain rad52, hits give low values 0.32 | S. cerevisiae deletion strains, locus YML124C, strain tub3, hits give low values 0.198 | S. cerevisiae deletion strains, locus YMR078C, strain ctf18, hits give low values 0.654 | S. cerevisiae deletion strains, locus YMR223W, strain ubp8, hits give low values 0.177 | S. cerevisiae deletion strains, locus YMR263W, strain SAP30, hits give low values 0.642 | S. cerevisiae deletion strains, locus YMR307W, strain GAS1, hits give low values 0.16 | S. cerevisiae deletion strains, locus YNL067W, strain RPL9B, hits give low values 0.62 | S. cerevisiae deletion strains, locus YNL071W, strain lat1, hits give low values 0.737 | S. cerevisiae deletion strains, locus YNL128W, strain TEP1, hits give low values 0.279 | S. cerevisiae deletion strains, locus YNL153C, strain GIM3, hits give low values 0.262 | S. cerevisiae deletion strains, locus YNL233W, strain BNI4, hits give low values 0.414 | S. cerevisiae deletion strains, locus YNL298W, strain CLA4, hits give low values 0.839 | S. cerevisiae deletion strains, locus YNL307C, strain MCK1, hits give low values 0.132 | S. cerevisiae deletion strains, locus YNL322C, strain KRE1, hits give low values 0.599 | S. cerevisiae deletion strains, locus YNR052C, strain pop2, hits give low values 0.0663 | S. cerevisiae deletion strains, locus YOL006C, strain TOP1, hits give low values 0.139 | S. cerevisiae deletion strains, locus YOL147C, strain pex11, hits give low values 0.0811 | S. cerevisiae deletion strains, locus YOR061W, strain CKA2, hits give low values 0.417 | S. cerevisiae deletion strains, locus YOR069W, strain VPS5, hits give low values 0.847 | S. cerevisiae deletion strains, locus YOR136W, strain idh2, hits give low values 0.257 | S. cerevisiae deletion strains, locus YOR144C, strain elg1, hits give low values 0.372 | S. cerevisiae deletion strains, locus YOR184W, strain ser1, hits give low values 0.124 | S. cerevisiae deletion strains, locus YOR270C, strain vph1, hits give low values 0.577 | S. cerevisiae deletion strains, locus YOR290C, strain snf2, hits give low values 0.85 | S. cerevisiae deletion strains, locus YOR316C, strain cot1, hits give low values 0.837 | S. cerevisiae deletion strains, locus YPL055C, strain LGE1, hits give low values 0.404 | S. cerevisiae deletion strains, locus YPL241C, strain CIN2, hits give low values 0.865 | S. cerevisiae deletion strains, locus YPR119W, strain clb2, hits give low values 0.923 | S. cerevisiae deletion strains, locus YPR163C, strain tif3, hits give low values 0.072 | S. cerevisiae deletion strains, locus YPR167C, strain met16, hits give low values 0.731 | S. cerevisiae deletion strains, strain wtn01, hits give low values 0.146 | S. cerevisiae strains, strain wild type, hits give low values 0.255
